The values that follow come from PubChem BioAssay (NCATS).

Inconclusive results are not listed. Calls of active or inactive are those of the source. Unless noted, calls follow the shape of the dose curve; as a rule, active = well fitted curve in the direction sought with a large enough effect; inconclusive = small, poorly fitted or top-dose-only effect, or another doubt; inactive = no such curve, though single readings can be large; an effect the other way counts as inactive or inconclusive.

Test [1] can be described thus: Quantitative high throughput screen for delayed death inhibitors of the malarial parasite plastid, 96 hour incubation (AID 488745). Also: series mostly up to about 29 µM; % is scaled to controls: 0 for no effect and ±100 for the full control effect; nearly all actives have a fitted effect of over 70% in size. In a few lines: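 Decreased firefly luciferase luminescence indicates inhibited growth of reporter-integrated P. falciparum after two generations (96 h, 37 C, 5% CO2). Infected erythrocytes at 0.1% parasitemia, 2% hematocrit, in Albumax-supplemented RPMI 1640.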

Test [2] in a line: Quantitative high throughput screen for delayed death inhibitors of the malarial parasite plastid, 48 hour incubation (AID 488752). Also: % is scaled to controls: 0 for no effect and ±100 for the full control effect; nearly all actives have a fitted effect of over 65% in size. In outline: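 One-generation (48 h) growth assay: a decrease in luciferase signal from an integrated reporter in P. falciparum-infected red cells (0.1% parasitemia, 2% hematocrit) after compound exposure at 37 C indicates parasite inhibition.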
Test [3] addresses Thioredoxin reductase 1, cytoplasmic (Rattus norvegicus) (UniProt O89049). Put plainly: qHTS Assay for Substrates of Mammalian Selenoprotein Thioredoxin Reductase 1 (TrxR1) (AID 488772).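 Also: series mostly up to about 57 µM; 0% is about no effect; a drop in NADPH fluorescence below the no-compound background marks a TrxR1 substrate.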 In outline: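 In this dual-purpose format, potential substrates are identified from the first fluorescence read after selenite addition, not from the 8-minute delta. Rat enzyme is preincubated with NADPH and then with compound at ~22 deg C.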

Test [4] shares this target. The experiment in a line: qHTS Assay for Inhibitors of Mammalian Selenoprotein Thioredoxin Reductase 1 (TrxR1) (AID 488773).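 Also: drop in NADPH fluorescence over an 8 min run after selenite addition; series mostly up to about 57 µM; % is scaled to controls: 0 for no effect and ±100 for the full control effect; nearly all actives have a fitted effect of over 40% in size.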 Conditions: Potency: inhibition. In outline:
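Inhibition is scored from the loss of NADPH fluorescence between first and last reads of an 8-min kinetic run. Selenite (400 uM) was the substrate, added after 15 min compound preincubation at room temperature.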
In general terms: Quantitative high-throughput screening tests each substance at several concentrations.

The target of test [5] is Flap endonuclease 1 (Homo sapiens) (UniProt P39748). The experiment in a line: qHTS Validation Assay for the Inhibitors of Human Flap endonuclease 1 (FEN1) (AID 488816). Also: % is scaled to controls: 0 for no effect and ±100 for the full control effect. In outline:
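Enzyme reagent 10 nM; cpds pinned; 15 min RT preinc.; substrate 50 nM final; reads t=0 and 15 min; no-enzyme buffer wells as neg. control; normalized data, 4-parameter Hill fit.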

Test [6] deals with M-phase phosphoprotein 8 (Homo sapiens) (UniProt Q99549). Put plainly: qHTS Validation Assay for Inhibitors for MPP8 Chromodomain Interactions with Methylated Histone Tails (AID 488949).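 Also: 50 nM MPP8 with 50 nM peptide preformed then compounds added for 30 min; AlphaScreen signal from MPP8 chromodomain bound to biotinylated H3K9me3 peptide; top concentration of the series differs between compounds; % is scaled to controls: 0 for no effect and ±100 for the full control effect; nearly all actives have a fitted effect of over 55% in size.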 In a few lines: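 50 nM MPP8 + 50 nM b-H3K9me3 peptide, PBS pH 7.4/0.01% Tween-20, 30 min RT; + cpd 30 min RT; + AlphaScreen donor/Ni-chelate acceptor beads 10 ug/mL final, 30 min dark; luminescence read.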
Chain of M-phase phosphoprotein 8 (Homo sapiens) (Q99549 whole entry, looked up): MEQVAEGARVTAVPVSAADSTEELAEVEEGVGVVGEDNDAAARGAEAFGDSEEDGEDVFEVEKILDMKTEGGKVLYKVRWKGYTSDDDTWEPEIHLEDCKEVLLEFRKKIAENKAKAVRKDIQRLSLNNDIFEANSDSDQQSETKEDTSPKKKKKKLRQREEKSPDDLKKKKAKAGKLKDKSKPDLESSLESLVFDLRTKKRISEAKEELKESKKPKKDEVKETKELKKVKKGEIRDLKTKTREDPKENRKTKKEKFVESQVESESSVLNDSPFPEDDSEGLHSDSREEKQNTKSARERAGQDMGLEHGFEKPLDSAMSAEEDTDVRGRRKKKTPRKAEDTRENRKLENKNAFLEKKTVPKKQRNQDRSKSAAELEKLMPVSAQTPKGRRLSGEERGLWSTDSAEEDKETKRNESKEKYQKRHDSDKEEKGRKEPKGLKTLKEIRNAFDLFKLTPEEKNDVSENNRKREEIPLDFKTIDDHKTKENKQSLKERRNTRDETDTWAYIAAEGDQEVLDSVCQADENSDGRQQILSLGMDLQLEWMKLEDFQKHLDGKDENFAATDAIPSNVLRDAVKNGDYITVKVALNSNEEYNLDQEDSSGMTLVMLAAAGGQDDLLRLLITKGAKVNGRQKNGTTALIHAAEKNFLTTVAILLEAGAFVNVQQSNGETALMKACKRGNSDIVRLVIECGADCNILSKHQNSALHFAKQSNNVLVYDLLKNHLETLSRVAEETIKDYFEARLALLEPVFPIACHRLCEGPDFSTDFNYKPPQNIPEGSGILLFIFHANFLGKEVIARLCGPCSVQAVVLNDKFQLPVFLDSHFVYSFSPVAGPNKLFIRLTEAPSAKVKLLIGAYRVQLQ

The target in test [7] is Methanococcus maripaludis chaperonin (MmCpn) (UniProt Q6LX38). The experiment in a line: High-Throughput Screening for Modulators of Cytosolic Chaperonin Activity: MmCpn Primary Screen (AID 488978).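 Also: 50 nM MmCpn enzyme hydrolysing 30 µM ATP at 37 °C; 0% is about no effect.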 In a few lines:
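Steps: chaperonin 50 nM final; add compound, 5 min RT; start with ATP, 30 uM final; hold 10 min at 37C; add ADP Transcreener HTRF reagent, 5 min; read ex 320, em 590 and 665 nm.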

The target in test [8] is Transient receptor potential cation channel subfamily V member 1 (Homo sapiens) (UniProt Q8NER1). The experiment in a line: HTS Assay for Compounds that Act as Enhancers of the Vanilloid Receptor 1 (AID 488979). Also: 0% is about no effect. In outline:
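TRPV1 cells loaded with Fluo-8 calcium dye; compound added and Ca2+ signal (ex 480/em 520 nm) followed 3 min, then capsaicin at EC20 added and read 2 more min to detect enhancement.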

The target of test [9] is Thyrotropin receptor (Homo sapiens) (UniProt P16473). Put plainly: qHTS Assay for Antagonists of the Thyroid Stimulating Hormone Receptor (AID 488980). Also: series mostly up to about 58 µM; 0% is about no effect. In a few lines:
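Readout is cAMP by HTRF competition between cellular cAMP and cAMP-d2 for a cryptate-labelled antibody. Antagonism was assessed in TSHR-transfected HEK293 cells stimulated with 4 nM TSH (EC80, final) in the presence of RO 20-1724.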

Test [10] addresses D(1A) dopamine receptor (Homo sapiens) (UniProt P21728). Put plainly: HTS Assay for Allosteric Agonists of the Human D1 Dopamine Receptor: Primary Screen for Agonists (AID 488981). Also: 0% is about no effect. In outline:
(§1)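 Tetracycline-induced HEK293 Trex D1 cells with forced coupling to calcium, loaded with no-wash calcium dye; kinetic fluorescence read 180 s after compound addition for agonism, then a further 180 s after an EC20 dopamine challenge for potentiation.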

For test [11] the target is unchanged. The experiment in a line: HTS Assay for Allosteric Agonists of the Human D1 Dopamine Receptor: Primary Screen for Potentiators (AID 488982). Also: 0% is about no effect. In outline:
as §1

Test [12] shares this target. The experiment in a line: HTS Assay for Allosteric Agonists of the Human D1 Dopamine Receptor: Primary Screen for Antagonists (AID 488983).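 Also: calcium flux response to an EC80 dopamine challenge measured with no-wash dye; % is scaled to controls: 0 for no effect and ±100 for the full control effect; nearly all actives have a fitted effect of over 65% in size.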 In outline: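 Calcium-flux read-out in inducible HEK293 T-REx cells expressing D1, dye-loaded 30–90 min at room temperature. Kinetic reads: 180 s after compound (agonist phase), then 180 s after an EC80 dopamine challenge.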
The target in test [13] is ATPase family AAA domain-containing protein 5 (Homo sapiens) (UniProt Q96QE3). Put plainly: Validation screen for small molecules that inhibit ELG1-dependent DNA repair in human embryonic kidney (HEK293T) cells expressing luciferase-tagged ELG1 (AID 493107).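 Also: series mostly up to about 46 µM; % is scaled to controls: 0 for no effect and ±100 for the full control effect; inhibitors lower the ELG1-luciferase luminescence signal; nearly all actives have a fitted effect of over 70% in size.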 In outline: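 Luciferase read-out, ONE-Glo, 30 min at room temperature, follows 16 h co-exposure at 37 C of compound and the DNA-damaging agent 5-fluorouridine. Cells: HEK293T with ELG1-luciferase fusion, 2,000 per well, DMSO as vehicle.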

For test [14], the target named is Thyrotropin-releasing hormone receptor (Homo sapiens) (UniProt P34981). The experiment in a line: qHTS for Small Molecule Agonists and Allosteric Enhancers of Human TRH Receptor: Validation Screen for Agonists (AID 493127;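 active = calcium activation more than 3 SD above the typical response in the agonist read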;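 also: intracellular calcium rise by fluo-8 fluorescence before TRH EC20 addition; 0% is about no effect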). Conditions: TRH receptor agonist cell assay; at 2 µM; stronger effect = higher value. In outline: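 Compound-evoked intracellular calcium release in fluo-8-loaded TRHR cells, read kinetically on FDSS (Ex 480/Em 530, 1 s/cycle) after 23 nL pintool transfer. Agonist phase preceded 10 nM TRH EC20 addition.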
Chain of Thyrotropin-releasing hormone receptor (Homo sapiens) (P34981 whole entry, looked up): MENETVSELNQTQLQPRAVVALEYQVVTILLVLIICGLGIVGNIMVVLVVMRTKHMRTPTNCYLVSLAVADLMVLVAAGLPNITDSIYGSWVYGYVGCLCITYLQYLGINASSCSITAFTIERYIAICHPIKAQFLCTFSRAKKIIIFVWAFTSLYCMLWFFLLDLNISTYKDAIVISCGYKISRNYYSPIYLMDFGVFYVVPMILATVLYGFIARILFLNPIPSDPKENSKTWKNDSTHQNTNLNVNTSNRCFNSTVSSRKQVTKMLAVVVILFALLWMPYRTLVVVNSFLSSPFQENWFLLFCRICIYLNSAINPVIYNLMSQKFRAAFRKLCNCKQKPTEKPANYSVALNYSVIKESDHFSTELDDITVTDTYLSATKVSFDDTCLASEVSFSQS

The nature of test [15]: Nrf2 qHTS screen for inhibitors: Validation (AID 493153; active = well fitted inhibition curve with a large enough effect in the main read-out, with a control signal flat, not every such curve was filed as active). The settings on record: Potency: luciferase luminescence; viability change: measured here: cytotoxicity max response. In outline:
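Concentration-response on A549 ARE_Fluc reporter cells exposed 18-24 h at 37 C, 5% CO2. Cytotoxicity read first by CellTiter-Fluor fluorescence (Ex 405/Em 525), then Nrf2 inhibition by BugLite luminescence after 15 min.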

Test [16] in a line: qHTS for Inhibitors of Cell Surface uPA Generation: Validation Assay (AID 493164).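 Also: RAW 264.7 macrophage cells exposed to compound for 18 h; 0% is about no effect.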 In a few lines:
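ATP-Lite luminescence read-out: ATP remains high when uPA activity-dependent LF translocation into the cytoplasm is blocked. RAW 264.7 cells, 18 h compound exposure at 37 C; 7-point titration, 2.45 nM to 38.3 uM final.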

Test [17] can be described thus: Validation screen for small molecules that induce genotoxicity in human embryonic kidney (HEK293T) cells expressing luciferase-tagged ELG1 (AID 493106). Also: 0% is about no effect. In a few lines:
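ELG1-luciferase reporter readout (ONE-Glo, 30 min, room temperature) after 16 hr compound treatment at 37 °C of HEK293T cells at 2,000 per well. Rising luminescence flags genotoxic stress.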

Test [18] has as its target Chromobox protein homolog 1 (Homo sapiens) (UniProt P83916). Put plainly: qHTS Validation Assay for Inhibitors of HP1-beta Chromodomain Interactions with Methylated Histone Tails (AID 488953).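 Also: loss of AlphaScreen luminescence from HP1-beta binding biotinylated H3K9me3 peptide; series mostly up to about 110 µM; % is scaled to controls: 0 for no effect and ±100 for the full control effect; nearly all actives have a fitted effect of over 50% in size.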 In a few lines:
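AlphaScreen proximity signal from streptavidin donor and nickel chelate acceptor beads (final 10 ug/mL) after 30 min dark incubation. Compounds had 30 min at room temperature with preformed complex of 50 nM HP1-beta and 50 nM b-H3(1-18)K9me3 in PBS pH 7.4 with 0.01% Tween-20.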

Chain of D(1A) dopamine receptor (Homo sapiens) (P21728 whole entry, looked up): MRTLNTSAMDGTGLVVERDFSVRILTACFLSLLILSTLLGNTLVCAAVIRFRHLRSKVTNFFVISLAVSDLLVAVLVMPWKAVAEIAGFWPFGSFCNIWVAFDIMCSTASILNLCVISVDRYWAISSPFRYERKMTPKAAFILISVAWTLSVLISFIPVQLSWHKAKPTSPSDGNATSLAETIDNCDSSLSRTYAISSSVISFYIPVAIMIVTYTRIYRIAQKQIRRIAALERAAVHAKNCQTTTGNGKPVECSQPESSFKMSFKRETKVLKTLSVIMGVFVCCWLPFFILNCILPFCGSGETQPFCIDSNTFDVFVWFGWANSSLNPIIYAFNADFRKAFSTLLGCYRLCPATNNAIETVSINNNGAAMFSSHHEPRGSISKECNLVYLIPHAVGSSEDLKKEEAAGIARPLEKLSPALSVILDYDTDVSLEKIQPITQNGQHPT
Chain of Transient receptor potential cation channel subfamily V member 1 (Homo sapiens) (Q8NER1 whole entry, looked up): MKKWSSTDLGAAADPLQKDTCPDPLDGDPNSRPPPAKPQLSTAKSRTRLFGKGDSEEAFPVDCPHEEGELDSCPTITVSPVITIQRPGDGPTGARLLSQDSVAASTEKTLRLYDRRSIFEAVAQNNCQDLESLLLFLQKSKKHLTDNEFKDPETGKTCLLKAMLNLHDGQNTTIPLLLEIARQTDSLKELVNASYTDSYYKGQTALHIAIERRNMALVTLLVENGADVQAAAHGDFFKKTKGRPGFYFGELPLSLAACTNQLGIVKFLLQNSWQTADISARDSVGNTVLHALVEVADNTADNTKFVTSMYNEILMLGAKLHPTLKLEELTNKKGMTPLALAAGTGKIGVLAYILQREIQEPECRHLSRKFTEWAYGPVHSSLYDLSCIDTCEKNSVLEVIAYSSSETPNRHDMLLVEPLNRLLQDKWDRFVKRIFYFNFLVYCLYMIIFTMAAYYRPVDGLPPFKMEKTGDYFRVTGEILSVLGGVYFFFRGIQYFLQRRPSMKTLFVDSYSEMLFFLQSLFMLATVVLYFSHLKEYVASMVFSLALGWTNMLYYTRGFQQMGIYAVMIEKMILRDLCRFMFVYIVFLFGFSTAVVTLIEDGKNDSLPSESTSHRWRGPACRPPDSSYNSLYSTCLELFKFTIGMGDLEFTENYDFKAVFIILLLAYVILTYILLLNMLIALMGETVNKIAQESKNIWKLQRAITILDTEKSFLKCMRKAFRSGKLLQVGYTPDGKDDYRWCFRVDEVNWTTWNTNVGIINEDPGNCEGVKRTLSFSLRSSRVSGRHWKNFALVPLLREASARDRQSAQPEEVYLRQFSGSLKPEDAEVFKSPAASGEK
Chain of Thyrotropin receptor (Homo sapiens) (P16473 whole entry, looked up): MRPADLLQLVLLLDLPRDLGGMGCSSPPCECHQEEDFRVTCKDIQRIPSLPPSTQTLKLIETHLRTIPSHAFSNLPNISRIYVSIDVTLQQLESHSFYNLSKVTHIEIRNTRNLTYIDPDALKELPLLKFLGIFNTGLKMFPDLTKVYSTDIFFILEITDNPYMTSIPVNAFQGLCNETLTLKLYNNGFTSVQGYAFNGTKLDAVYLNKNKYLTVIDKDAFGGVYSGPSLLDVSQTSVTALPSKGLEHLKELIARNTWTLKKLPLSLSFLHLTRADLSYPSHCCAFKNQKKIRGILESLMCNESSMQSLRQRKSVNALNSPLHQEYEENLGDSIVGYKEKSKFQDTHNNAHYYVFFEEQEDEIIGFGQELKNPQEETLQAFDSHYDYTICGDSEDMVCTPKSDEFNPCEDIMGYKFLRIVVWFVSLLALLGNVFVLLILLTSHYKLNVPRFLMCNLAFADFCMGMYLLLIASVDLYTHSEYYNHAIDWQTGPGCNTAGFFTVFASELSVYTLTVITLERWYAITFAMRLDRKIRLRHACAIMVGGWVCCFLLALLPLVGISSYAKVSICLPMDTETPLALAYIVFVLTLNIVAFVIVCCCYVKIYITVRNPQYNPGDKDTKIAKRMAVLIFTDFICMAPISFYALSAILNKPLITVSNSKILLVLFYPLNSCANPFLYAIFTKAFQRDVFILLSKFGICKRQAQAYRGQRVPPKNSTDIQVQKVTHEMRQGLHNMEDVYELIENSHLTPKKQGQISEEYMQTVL
Chain of Methanococcus maripaludis chaperonin (MmCpn) (Q6LX38 1-543): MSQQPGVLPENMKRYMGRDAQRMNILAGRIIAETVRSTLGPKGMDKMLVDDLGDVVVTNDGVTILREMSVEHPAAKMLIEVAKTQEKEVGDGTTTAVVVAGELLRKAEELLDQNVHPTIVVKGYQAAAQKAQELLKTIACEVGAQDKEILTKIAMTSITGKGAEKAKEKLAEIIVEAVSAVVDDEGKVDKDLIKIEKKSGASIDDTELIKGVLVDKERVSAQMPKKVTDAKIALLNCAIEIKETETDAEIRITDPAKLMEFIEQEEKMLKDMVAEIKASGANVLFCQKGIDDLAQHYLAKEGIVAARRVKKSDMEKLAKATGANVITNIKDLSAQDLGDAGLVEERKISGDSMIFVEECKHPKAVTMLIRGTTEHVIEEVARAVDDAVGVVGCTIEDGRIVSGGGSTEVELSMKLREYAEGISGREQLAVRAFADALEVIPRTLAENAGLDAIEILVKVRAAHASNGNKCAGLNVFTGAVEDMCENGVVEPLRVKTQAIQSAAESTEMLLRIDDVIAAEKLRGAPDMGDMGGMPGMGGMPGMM
Chain of Thioredoxin reductase 1, cytoplasmic (Rattus norvegicus) (O89049 whole entry, looked up): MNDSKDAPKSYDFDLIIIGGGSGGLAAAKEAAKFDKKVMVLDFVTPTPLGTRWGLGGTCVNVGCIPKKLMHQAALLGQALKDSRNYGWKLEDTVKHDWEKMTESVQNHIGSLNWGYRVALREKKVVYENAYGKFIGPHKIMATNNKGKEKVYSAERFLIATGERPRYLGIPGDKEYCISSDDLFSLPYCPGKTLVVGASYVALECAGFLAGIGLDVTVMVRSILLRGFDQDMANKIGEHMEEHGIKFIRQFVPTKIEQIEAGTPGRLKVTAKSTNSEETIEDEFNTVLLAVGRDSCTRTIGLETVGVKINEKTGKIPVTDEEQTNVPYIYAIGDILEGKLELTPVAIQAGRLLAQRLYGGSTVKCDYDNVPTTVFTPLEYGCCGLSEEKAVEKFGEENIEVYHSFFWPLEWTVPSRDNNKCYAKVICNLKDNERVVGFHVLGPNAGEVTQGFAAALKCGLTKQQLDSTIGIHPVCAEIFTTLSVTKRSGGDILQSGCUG
Chain of Flap endonuclease 1 (Homo sapiens) (P39748 whole entry, looked up): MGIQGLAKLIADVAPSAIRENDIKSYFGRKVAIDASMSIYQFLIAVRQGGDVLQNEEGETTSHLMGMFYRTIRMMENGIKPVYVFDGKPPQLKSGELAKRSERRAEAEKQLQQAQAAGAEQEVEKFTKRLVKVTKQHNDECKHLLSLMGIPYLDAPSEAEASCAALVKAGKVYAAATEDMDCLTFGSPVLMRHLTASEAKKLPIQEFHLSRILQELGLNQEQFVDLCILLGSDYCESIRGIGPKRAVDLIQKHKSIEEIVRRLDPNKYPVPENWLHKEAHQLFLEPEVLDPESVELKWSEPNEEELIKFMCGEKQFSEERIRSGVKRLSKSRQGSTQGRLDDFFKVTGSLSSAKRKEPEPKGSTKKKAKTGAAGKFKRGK
Chain of Chromobox protein homolog 1 (Homo sapiens) (P83916 whole entry, looked up): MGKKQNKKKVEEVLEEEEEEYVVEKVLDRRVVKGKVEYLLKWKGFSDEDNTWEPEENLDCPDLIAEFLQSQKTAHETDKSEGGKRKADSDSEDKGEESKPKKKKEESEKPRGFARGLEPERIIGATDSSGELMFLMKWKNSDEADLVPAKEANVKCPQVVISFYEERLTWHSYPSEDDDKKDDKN

For the compound `C[C@H](Cc1ccc2c(c1)OC(C(=O)O)(C(=O)O)O2)NC[C@H](O)c1cccc(Cl)c1`, the Potency result in [1], in test [2], in test [4], in test [5], in [6] and in [10] was “inactive” each time. Also, the Potency result in [11], in test [12], in test [13] and in [15] was “inactive” each time. The outcome in [3], in test [7], in [8], in test [9] and in [16] was inactive. Besides, the activation in [14] was 0.625% (inactive). In addition, the viability change in test [15] amounted to 0.983%.
Take `NC(=O)c1cc(N2CC2)c([N+](=O)[O-])cc1[N+](=O)[O-]`: the Potency entry in [1], in test [2], in [4], in test [5], in test [6] and in test [10] was “inactive” in each case. In addition, the Potency entry in test [11], in test [12], in test [17] and in [13] was “inactive” in each case. Moreover, the compound was called inactive in test [3], in test [7], in test [8], in [9] and in test [16]. Also, in [14], the activation is 0.0625% (inactive).
As to `CCOC(=O)c1ncn2c1[C@@H]1CCCN1C(=O)c1cc(OC)ccc1-2`, the Potency entry in [1], in test [2], in [4], in [5], in test [6] and in test [18] was “inactive” in each case. Besides, the Potency result in test [10], in test [11], in [12] and in test [13] was “inactive” each time. Besides, the outcome in test [3], in test [7], in test [8], in test [9] and in [16] was inactive. Further, in [14], the activation was -0.25% (inactive).
Turning to `O=C1C=CC(=O)C=C1`, the Potency entry in test [1], in test [2], in test [4], in test [6], in test [18] and in test [10] was “inactive” each time. Moreover, the Potency result in test [11], in [12], in [17] and in [13] was “inactive” throughout. The outcome in test [3], in [7] and in [8] was inactive. The activation in [14] was 0.5% (inactive).
Turning to `CCN(CC)c1ncnc2c1ncn2[C@@H]1O[C@H](COP(=O)(O)OP(=O)(O)C(Br)(Br)P(=O)(O)O)[C@@H](O)[C@H]1O`, the Potency entry in test [1], in [2] and in [6] was “inactive” each time. Besides, the outcome in test [8] and in [9] was inactive. For the same compound, the activation in test [14] is 0.312% (inactive).
For the compound `CN1C2CCC1CC(OC(c1ccccc1)c1ccccc1N)C2` (stereo not drawn), the Potency result in test [1], in test [2], in test [4], in [5], in [6] and in test [10] was “inactive” in each case. Besides, the Potency entry in test [11], in [12], in test [17], in test [13] and in [15] was “inactive” each time. Besides, the result in test [3], in [7], in [9] and in test [16] was inactive. Also, the activation in test [14] is 1.44% (inactive). Further, the viability change in test [15] is -4.19%.
For the compound `NCCc1c[nH]c2ccc(C(N)=O)cc12`, the Potency result in test [1], in test [2], in [4], in [5], in [6] and in [10] was “inactive” each time. In addition, the Potency entry in test [12], in test [17], in [13] and in test [15] was “inactive” in each case. Also, the outcome in test [3], in [7], in [8], in test [9] and in test [16] was inactive. Further, the activation in [14] is 1.5% (inactive). In [15], the viability change came out at 4.69%.
With `C/C(O)=C(\C#N)C(=O)Nc1cc(Br)ccc1Br`, the Potency entry in test [1], in [2], in test [4], in [5], in [6] and in test [10] was “inactive” throughout. The Potency entry in test [11], in test [12] and in test [17] was “inactive” each time. Further, the call in [3], in test [7], in [8] and in test [16] was inactive. Further, the activation in test [14] was 0.0625% (inactive).
With `C[N+](C)(C)CC#CCN1CCCC1=O`, the Potency result in [1], in test [2], in [4], in [5], in test [6] and in [11] was “inactive” throughout. Moreover, the Potency entry in [12], in [13] and in [15] was “inactive” each time. Besides, the result in test [3], in [7], in test [8], in [9] and in [16] was inactive. Moreover, the activation in test [14] was 57.8% (active). Also, the viability change in test [15] was determined as 2.69%.
